PubChem BioAssay (Tox21)
Values joined by “and” are separate entries in the source; they are usually repeats but may differ in a detail not shown here. Identical values can stand only once. Inconclusive results are not listed. Active and inactive are the calls of the source. Unless noted, the call rests on the fitted dose curve; in most records, active means well fitted curve in the direction sought with a large enough effect in the repeat runs; inconclusive means weak or mixed curves; inactive means no such curve, though single readings can be large; an effect the other way counts as inactive or inconclusive.

Experiments:
[1] = qHTS assay to identify small molecule agonists of the hypoxia (HIF-1) signaling pathway - cell viability counter screen (AID 1224844; calls by dose curve; further: nearly all actives have a fitted effect of over 50% in size; further: potency means the concentration at half of the fitted maximal effect); conditions: HRE-bla ME-180 viability, CellTiter-Glo luminescence, 17 h; series mostly up to 76.8 µM
Procedure, shortened: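 ME-180 HRE-bla cells, 2,000/well, 0.5% dialyzed FBS; 5 hr settle, 17 hr compound at 37C/5% CO2; CCF4-AM reporter read first, then CellTiter-Glo luminescence after 30 min RT.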

[2] = qHTS assay to identify small molecule agonists of H2AX (AID 1224845; active means well fitted activation curve with a large enough effect in the signal ratio in the repeat runs, not every such curve was filed as active; the % refers to the signal ratio; further: potency means the concentration at half of the fitted maximal effect); conditions: CHO-K1 phospho-H2AX Ser139 HTRF, 3 h; series mostly up to 154 µM
Procedure, shortened: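 Phospho-H2AX Ser139 measured by HTRF (ex 320 nm; em 665 and 620 nm) after 24 hr antibody incubation. Compounds, 15 concentrations, 0.76% DMSO, were applied to CHO-K1 cells for 3hr at 37C before lysis.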

[3] = qHTS assay to identify small molecule agonists of H2AX - cell viability counter screen (AID 1224847; calls by dose curve; further: nearly all actives have a fitted effect of over 30% in size; further: potency means the concentration at half of the fitted maximal effect); conditions: CHO-K1 viability, CellTiter-Glo luminescence, 3 h; series mostly up to 70.9 µM
Procedure, shortened: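 Wild-type CHO-K1 cells (10% FBS medium) were plated overnight at 37C, exposed to compounds at 15 concentrations for 3 hr at 37C (0.76% DMSO final), and viability was read as CellTiter-Glo luminescence after 30 min at room temperature.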

[4] = qHTS assay to identify small molecule antagonists of the estrogen related receptor (ERR) signaling pathway from Tox21 library (AID 1224848); conditions: ERR reporter cell line, luciferase antagonist mode, 18 h; series mostly up to 92.4 µM; further: potency means the concentration at half of the fitted maximal effect; nearly all actives have a fitted effect of over 50% in size
Procedure, shortened: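 Antagonist-mode screen of the Tox21 10K library in an NTP-provided ERR reporter cell line; 18 h compound exposure at 37 C, luminescence measured with ONE-Glo.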

[5] = qHTS assay to identify small molecule agonists of the estrogen related receptor (ERR) signaling pathway from Tox21 library (AID 1224849; calls by dose curve; further: on the % scale 0 is the no-effect control and ±100 the full control effect; nearly all actives have a fitted effect of over 15% in size); conditions: ERR reporter cell line, ONE-Glo luciferase, 18 h; at 92.4 µM (top of the series) unless noted
Procedure, shortened: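 ERR cells, 6 h pre-incubation 37 C/5% CO2; cpd in DMSO pinned; 18 h 37 C; ONE-Glo added, 30 min RT; luminescence read. Agonist mode, qHTS.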

[6] = qHTS RealTime-Glo MT Cell Viability Assay in HepG2 cells - 24 hour (AID 1224867); conditions: RealTime-Glo luminescence; series mostly up to 76.8 µM; further: nearly all actives have a fitted effect of over 50% in size; further: potency means the concentration at half of the fitted maximal effect
Procedure, shortened: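 Cells + NanoLuc/prosubstrate dispensed (600 cells/well) → 5 h at 37 C/5% CO2 → compounds in DMSO transferred → 40 h incubation at 37 C, luminescence read at 0, 8, 16, 24, 32, 40 h.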

[7] = A CellTox Green Cytotoxicity Assay to monitor cytotoxicity in HEK293 cells - 0 hour (AID 1224869); conditions: CellTox Green fluorescence; series mostly up to 76.8 µM; further: on the % scale 0 is the no-effect control and ±100 the full control effect; nearly all actives have a fitted effect of over 50% in size
Procedure, shortened: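 Nonlytic real-time cytotoxicity: HEK293 + CellTox Green reagent plated, 5 h preincubation, pintool compound addition (23 nL in DMSO), 37 C for 40 h, fluorescence measured at successive time points.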

[8] = qHTS RealTime-Glo MT Cell Viability Assay in HepG2 cells - 40 hour (AID 1224870); conditions: RealTime-Glo luminescence; series mostly up to 76.8 µM; further: nearly all actives have a fitted effect of over 50% in size; further: potency means the concentration at half of the fitted maximal effect
Procedure, shortened: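 Real-time viability: cells seeded at 600 per well together with NanoLuc and cell-permeant prosubstrate, compounds added after 5 h incubation. Luminescence tracked at 0, 8, 16, 24, 32 and 40 h of exposure.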

[9] = qHTS RealTime-Glo MT Cell Viability Assay in HEK293 cells - 32 hour (AID 1224868); conditions: RealTime-Glo luminescence; series mostly up to 76.8 µM; further: nearly all actives have a fitted effect of over 50% in size; further: potency means the concentration at half of the fitted maximal effect
Procedure, shortened: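 Tox21 10K qHTS, HEK293, 600 cells/well, RealTime-Glo reagent co-dispensed with cells; 5 h preincubation, compound by pintool, 37 C, luminescence at 0–40 h.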

[10] = qHTS assay to identify small molecule agonists of the hypoxia (HIF-1) signaling pathway (AID 1224846; active means well fitted activation curve with a large enough effect in the signal ratio in the repeat runs, not every such curve was filed as active; the % refers to the signal ratio; further: on the % scale 0 is the no-effect control and ±100 the full control effect); conditions: HRE-bla ME-180 cells, beta-lactamase ratio, 17 h; series mostly up to 76.8 µM
Procedure, shortened: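 Cell line: CellSensor HRE-bla ME-180; 2,000 cells/well; 0.5% dialyzed FBS; 5 h preincubation; DMSO compound pin transfer; 17 h, 37C, 5% CO2; CCF4-AM added; bla FRET signal scored for activation.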

CCc1cc(Cc2cc(CC)cc(C(C)(C)C)c2O)c(O)c(C(C)(C)C)c1
active: Potency [1] 11 µM | Potency [2] 50.5 µM | Potency [3] 31.8 µM | Potency [4] 30.6 µM | Potency [6] 49 µM | Potency [8] 54.9 µM
inactive: activity change, positive = activation [5] -75.4% | Potency [7]

CC[C@H]1O[C@]2(CC[C@@H]1C)C[C@@H]1C[C@@H](C/C=C(\C)C[C@@H](C)/C=C/C=C3\CO[C@@H]4[C@H](O)C(C)=C[C@@H](C(=O)O1)[C@]34O)O2
active: Potency [1] 21.7 µM | Potency [2] 44.6 µM | Potency [3] 50 µM | Potency [4] 30.4 µM | Potency [6] 43.3 µM | Potency [9] 24.3 µM | Potency [8] 43.3 µM
inactive: activity change, positive = activation [5] -67.4% | Potency [7]

CCCC(c1cc(C(C)(C)C)c(O)cc1C)c1cc(C(C)(C)C)c(O)cc1C
active: Potency [1] 9.89 µM | Potency [3] 25.6 µM | Potency [4] 15.5 µM | Potency [6] 39.4 µM | Potency [9] 19.7 µM | Potency [8] 31.3 µM
inactive: Potency [2] | activity change, positive = activation [5] -83.3% | Potency [7]

O=C(Oc1ccccc1)c1ccccc1C(=O)Oc1ccccc1
inactive: Potency [1] | Potency [2] | Potency [10] | Potency [6] | Potency [9] | Potency [7] | Potency [8]

CCCCC(CC)COP(=O)(O)OCC(CC)CCCC (stereo not given)
inactive: Potency [2] | Potency [3] | activity change, positive = activation [5] -51.6% and -55.8% | Potency [6] | Potency [7] | Potency [8]
active: Potency [1] 17.4 µM and 5.49 µM | Potency [4] 30.7 µM and 27.3 µM

CCCCCCCCCCCCCCCC[N+](C)(C)CCN(Cc1ccc(OC)cc1)c1ncccn1
active: Potency [1] 21.3 µM | Potency [3] 43.8 µM | Potency [4] 21.1 µM | Potency [6] 6.74 µM | Potency [8] 5.35 µM
inactive: Potency [2] | Potency [7]

CCCN(CCC)c1c([N+](=O)[O-])cc(C(F)(F)F)c(N)c1[N+](=O)[O-]
active: Potency [1] 13.8 µM | Potency [2] 35.6 µM | Potency [3] 50.4 µM | Potency [4] 30.5 µM | Potency [6] 54.8 µM | Potency [9] 19.4 µM
inactive: activity change, positive = activation [5] -75.7% | Potency [7]

CSc1ccc(/C=C2/C(C)=C(CC(=O)O)c3cc(F)ccc32)cc1
inactive: Potency [2] | Potency [3] | activity change, positive = activation [5] -7.17% [at 42.5 µM] | Potency [6] | Potency [9] | Potency [7] | Potency [8]
active: Potency [1] 10.7 µM

CCCCCCCCS(=O)C(C)Cc1ccc2c(c1)OCO2 (stereo not given)
inactive: Potency [1] | Potency [2] | Potency [10] | Potency [6] | Potency [7] | Potency [8]

CCCCC(CC)CN=C(N)NC(N)=NCCCCCCN=C(N)NC(N)=NCC(CC)CCCC (stereo not given)
active: Potency [1] 23.9 µM | Potency [3] 43.8 µM | Potency [4] 6.68 µM | Potency [6] 8.49 µM | Potency [9] 5.35 µM | Potency [8] 8.49 µM
inactive: Potency [2] | activity change, positive = activation [5] -65.1% [at 42.5 µM] | Potency [7]

CCCCN(CCCC)C(=O)N(CCCC)CCCC
inactive: Potency [1] | Potency [2] | Potency [10] | Potency [6] | Potency [9] | Potency [7] | Potency [8]

CC(C)(C)C(=O)OCOC(=O)[C@@H]1N2C(=O)[C@@H](NC(=O)[C@H](N)c3ccccc3)[C@H]2SC1(C)C
inactive: Potency [1] | Potency [2] | Potency [3] | activity change, positive = activation [5] 0.778% [at 42.5 µM] | Potency [6] | Potency [9] | Potency [7] | Potency [8]

O=c1[nH]sc2ccccc12
inactive: Potency [2] | activity change, positive = activation [5] -73.9% | Potency [7]
active: Potency [1] 21.9 µM | Potency [3] 101 µM | Potency [6] 21.9 µM | Potency [8] 21.9 µM

CCCCCCCC/C=C/CCCCCCCC1=NCCN1CCO
active: Potency [1] 54.9 µM | Potency [3] 101 µM | Potency [6] 17.4 µM | Potency [9] 19.5 µM | Potency [8] 17.4 µM
inactive: Potency [2] | Potency [7]

Cn1cc(C(=O)[C@@H]2CCc3nc[nH]c3C2)c2ccccc21
inactive: Potency [1] | Potency [2] | Potency [3] | activity change, positive = activation [5] -13.3% [at 42.5 µM] | Potency [6] | Potency [7]

CN(C)C(=O)C1(N2CCCCC2)CCN(CC[C@@]2(c3ccc(Cl)c(Cl)c3)CN(C(=O)c3ccccc3)CCO2)CC1
active: Potency [1] 45.8 µM | Potency [2] 47.2 µM | Potency [3] 52.9 µM | Potency [4] 28.6 µM | Potency [6] 20.4 µM
inactive: activity change, positive = activation [5] -73.9% | Potency [7]

CN(C)[C@@H]1C(=O)C(C(N)=O)=C(O)[C@@]2(O)C(=O)C3=C(O)c4c(O)cccc4C[C@H]3C[C@@H]12
inactive: Potency [1] | Potency [2] | activity change, positive = activation [5] -27.8% [at 42.5 µM] | Potency [6] | Potency [9] | Potency [7] | Potency [8]

Clc1ccc2n[nH]nc2c1
inactive: Potency [1] | Potency [2] | Potency [3] | Potency [6] | Potency [7] | Potency [8]

Oc1cc2ccccc2c2ccccc12
active: Potency [1] 7.76 µM | Potency [2] 17.9 µM | Potency [6] 11 µM | Potency [9] 11 µM | Potency [8] 11 µM
inactive: Potency [7]
